Data reported in PubChem BioAssay.
The source made the active and inactive calls. Unless noted, no rule for the calls is given here.

Experiments:
[1] = tested on: Wnt5a (protein binding on small-molecule microarray); assay: Wnt5a binders on small-molecule microarray, primary screen, biophysical, 635/667 nm fluorescence (AID 1142); conditions: 635 nm fluorescence, higher = more signal;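 also: fluorescence read at 667 nm with signal to noise per printed feature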
[2] = cell viability in Huh7 cells, primary screen, cytotoxicity control for HCV replication inhibitor project, CellTiter-Glo luminescence, basal, 48 h (AID 1143); conditions: Huh7 HCV replicon, higher = more signal, called active from +8 up or from −8 down;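 also: Huh7 hepatoma cells carrying a hepatitis C replication reporter with no stimulus; test concentration not given here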
[3] = P. aeruginosa biofilm formation inhibitors, primary screen, PAO1 strain, BacTiter-Glo luminescence, LB-PBS (AID 1144); conditions: 12 h, higher = more signal
[4] = CREB reporter modulators without forskolin, primary screen, cell-based, PC12, CRE-LacZ reporter, unstimulated (AID 1145); conditions: no forskolin, luminescence, 4.5 h, higher = more signal, called active from +8 up or from −8 down
[5] = CREB reporter modulators under forskolin, primary screen, cell-based, PC12, CRE-LacZ reporter, forskolin-stimulated (AID 1146); conditions: luminescence, 4.5 h, higher = more signal, called active from +8 up or from −8 down;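 also: PC12 cells with 6xCRE LacZ reporter stimulated by forskolin 10 µM; beta-galactosidase reporter signal reflecting CREB driven transcription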
[6] = molecular target: Streptavidin (Streptomyces avidinii) (UniProt P22629); assay: streptavidin binders on small-molecule microarray, primary screen, artefact control for SMM compound annotation, biophysical, 635/667 nm fluorescence (AID 1147); conditions: streptavidin binding, higher = more signal;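 also: signal reflects streptavidin binding to arrayed compounds as a control protein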
[7] = small-molecule binders of probe aInhba, primary screen, biochemical, small-molecule microarray, 635/667 nm fluorescence (AID 1148); conditions: higher = more signal;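 also: score merges 667nm spot fluorescence with signal-to-noise for antibody binding to printed compounds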
Torsin-1A (Homo sapiens) [8] = molecular target: Torsin-1A (Homo sapiens) (UniProt O14656); assay: torsin A binders from cell lysate, primary screen, small-molecule microarray, wild-type, 635/667 nm (AID 1149); conditions: COS7 hTOR1A-WT lysate, 635 nm fluorescence, higher = more signal
Torsin-1A (Homo sapiens) [9] = molecular target: Torsin-1A (Homo sapiens) (UniProt O14656); assay: small-molecule binders of mutant TOR1A in lysate, primary screen, cell lysate, small-molecule microarray, COS7 lysate, 635/667 nm fluorescence (AID 1150); conditions: COS7 hTOR1A mutant lysate, 635 nm fluorescence, higher = more signal;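 also: score pools 667 nm emission and signal to noise measuring lysate protein binding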
[10] = tested on: Sonic hedgehog protein (Shh); assay: small-molecule binders of Shh protein, primary screen, biochemical, small-molecule microarray, 635/667 nm fluorescence (AID 1151); conditions: small-molecule microarray binding, 635 nm fluorescence; higher = more signal;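 also: Shh protein binding to compounds spotted on small-molecule microarray slides; score combines spot fluorescence intensity with signal-to-noise across triplicate slides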

Sequence of Torsin-1A (Homo sapiens) (O14656 whole entry, looked up): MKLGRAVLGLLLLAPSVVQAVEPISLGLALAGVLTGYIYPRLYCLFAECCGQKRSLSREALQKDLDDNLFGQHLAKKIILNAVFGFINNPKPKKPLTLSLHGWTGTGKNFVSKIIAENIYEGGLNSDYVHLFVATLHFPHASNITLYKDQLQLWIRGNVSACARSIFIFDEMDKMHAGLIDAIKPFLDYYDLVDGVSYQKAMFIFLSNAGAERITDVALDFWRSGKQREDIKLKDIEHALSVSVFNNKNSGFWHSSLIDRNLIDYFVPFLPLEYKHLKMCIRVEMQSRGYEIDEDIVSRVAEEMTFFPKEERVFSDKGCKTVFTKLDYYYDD
Sequence of Streptavidin (Streptomyces avidinii) (P22629 whole entry, looked up): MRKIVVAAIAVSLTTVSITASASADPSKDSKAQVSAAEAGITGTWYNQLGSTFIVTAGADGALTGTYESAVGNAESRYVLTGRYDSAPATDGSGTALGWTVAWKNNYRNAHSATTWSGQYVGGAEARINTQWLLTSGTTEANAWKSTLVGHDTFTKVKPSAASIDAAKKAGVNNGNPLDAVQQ

| SMILES | composite z-score [1] | z-score [2] | z-score [3] | z-score [4] | z-score [5] | composite z-score [6] | composite z-score [7] | composite z-score (Torsin-1A (Homo sapiens) [8]) | composite z-score (Torsin-1A (Homo sapiens) [9]) | composite z-score [10] |
| --- | --- | --- | --- | --- | --- | --- | --- | --- | --- | --- |
| CC(C)c1ccc(NN2C(C(O)c3ccc(B(O)O)cc3)C=CC3C(=O)N(c4ccccc4)C(=O)C32)cc1 (stereo not given) | 0.262 | -0.0793 (inactive) | -1.06 (inactive) | 0.815 (inactive) | 1.65 (inactive) | 1.26 | 0.108 | 0.201 | 1.26 | 0.528 |
| CO[C@H]1O[C@H](CO)[C@@H](OC(=O)Nc2ccc(Oc3ccccc3)cc2)[C@H](OC(=O)Nc2ccc3c(c2)OCO3)[C@H]1OC(=O)Nc1ccc2c(c1)OCO2 | 0.636 | -1.48 (inactive) | -0.822 (inactive) | 1.09 (inactive) | -0.922 (inactive) | 0.412 | 0.443 | 0.387 | 0.661 | 1.41 |
| COc1cc2c(cc1O)C(c1cccs1)N(C)CC2 (stereo not given) | -0.289 | -0.0812 (inactive) | 0.134 (inactive) | -0.374 (inactive) | -0.0678 (inactive) | -1.17 | -0.218 | -1.19 | -0.597 | -0.44 |
| COC(=O)[C@@]1(Cc2ccc(F)cc2)[C@H]2c3cc(C(=O)N(C)C)n(Cc4ccc(Cl)c(C(F)(F)F)c4)c3C[C@H]2CN1C(=O)c1ccccc1 | 0.156 | -2.95 (inactive) | 0.44 (inactive) | 1.34 (inactive) | 0.778 (inactive) | 2.37 | 0.588 | 0.146 | 0.751 | -0.823 |
| CCCC=C(CCC)[C@@H](NC(=O)c1cccs1)c1ccc(C(F)(F)F)cc1 | 0.374 | -3.78 (inactive) | -0.407 (inactive) | -0.761 (inactive) | 0.796 (inactive) | 0.882 | 0.473 | 0.598 | 0.704 | 1.18 |
| CCCCN1CC=CC23O[C@@H]4C=CCCOC(=O)C4[C@H]2C(=O)N(CCCCCCO)[C@@H]3C1=O (stereo not given in full) | -0.767 | 0.311 (inactive) | 0.844 (inactive) | 0.333 (inactive) | -0.199 (inactive) | -0.564 | -0.208 | -1.22 | -1.23 | 1.65 |
| COc1ccc(C(O)C2C=CC3C(=O)N(Cc4ccccc4)C(=O)C3N2n2cnnc2)cc1OCc1ccccc1 (stereo not given) | 0.0401 | -2.81 (inactive) | -2.01 (inactive) | -0.424 (inactive) | -0.0263 (inactive) | 0.296 | -0.0962 | -0.476 | 0.562 | -0.733 |
| O=C1C[C@]2(c3ccc([N+](=O)[O-])cc3)C(=O)N(CC(F)(F)F)c3cc(CO)ccc3[C@H]2N1C1CCCCC1 | -0.446 | 0.465 (inactive) | 1.43 (inactive) | -0.412 (inactive) | -0.496 (inactive) | -0.463 | -0.0598 | -0.628 | -0.611 | -0.444 |
| Cc1ccc([C@@H]2C[C@@H](Sc3ccccc3)[C@H](C(=O)O)CN2S(=O)(=O)c2ccc(C)cc2)cc1 | 0.387 | -0.758 (inactive) | -0.606 (inactive) | -0.676 (inactive) | 0.762 (inactive) | 1.39 | 0.122 | 0.877 | 0.244 | -0.053 |
| O=C1C[C@@](C(=O)NC2CC2)(c2ccc([N+](=O)[O-])cc2)[C@@H](c2ccc(CO)cc2I)N1C1CCCCC1 | 0.693 | -3.54 (inactive) | -0.691 (inactive) | 0.495 (inactive) | 0.714 (inactive) | 1.38 | 0.0785 | 0.207 | 0.461 | 2.09 |
| CC(C)C(=C=CC[C@H](O)c1ccc(OCCO)cc1)CCO | 0.803 | -1.97 (inactive) | -0.596 (inactive) | 3.49 (inactive) | 0.36 (inactive) | 0.0996 | -0.179 | 1.37 | 0.653 | 2.05 |
| C=CC(=C)[C@H]1Oc2ccccc2S(=O)(=O)N2CCC[C@@H]12 | 0.0964 | -4.18 (inactive) | 1.16 (inactive) | 0.483 (inactive) | 0.133 (inactive) | 0.331 | -0.0332 | -1.02 | -1.06 | 0.0906 |
| NCCCCCNC(=O)[C@@H]1C[C@@H]2C(=O)N[C@@H](Cc3ccccc3)C(=O)N2[C@@H]1c1ccc(O)cc1 | 0.0588 | 0.0478 (inactive) | -0.35 (inactive) | 0.281 (inactive) | -0.629 (inactive) | 1.38 | 0.174 | 0.202 | 0.394 | 1.2 |
| O=C1O[C@@H](c2ccccc2)[C@@H](c2ccccc2)N2[C@@H](c3ccccc3OCCO)[C@]3(C(=O)Nc4ccccc43)[C@@H](C(=O)Nc3nc4ccccc4s3)[C@H]12 | 0.371 | -5.91 (inactive) | -0.311 (inactive) | 0.568 (inactive) | 3.07 (inactive) | 1.9 | 0.286 | 0.469 | 0.972 | 2.03 |
